# Sampled rows, rich in hits. Any-hit rate of the full collection: about 3.5%.
# BoNT-A LC inh2 = BoNT/A light chain protease inhibitors, primary screen, biochemical, flow cytometry, MLPCN library; multiplex microsphere protease substrate cleavage; 0.17% of 360,000 active; Botulinum neurotoxin type A light chain protease (Clostridium botulinum A str. ATCC 3502); inhibition, % at 10 µM; AID 588499, 2011; in the data active = inhibition above about 30%; inconclusive = no clear call, values can overlap the other calls; also: plate controls were buffer without enzyme for full effect and enzyme alone for no effect
# Anthrax LF prot = Bacillus anthracis LF protease inhibitors, primary screen, biochemical, multiplex microsphere, MLPCN library | Lethal factor (Bacillus anthracis), P15917 | multiplex microsphere protease cleavage assay | inhibition, % at 10 µM | 0.12% of 360,000 active | AID 588501, 2011; in the data active = inhibition above about 30%; inconclusive = no clear call, values can overlap the other calls; also: plate controls were buffer without enzyme for full effect and enzyme alone for no effect
# Target sequence (P15917 whole entry, looked up): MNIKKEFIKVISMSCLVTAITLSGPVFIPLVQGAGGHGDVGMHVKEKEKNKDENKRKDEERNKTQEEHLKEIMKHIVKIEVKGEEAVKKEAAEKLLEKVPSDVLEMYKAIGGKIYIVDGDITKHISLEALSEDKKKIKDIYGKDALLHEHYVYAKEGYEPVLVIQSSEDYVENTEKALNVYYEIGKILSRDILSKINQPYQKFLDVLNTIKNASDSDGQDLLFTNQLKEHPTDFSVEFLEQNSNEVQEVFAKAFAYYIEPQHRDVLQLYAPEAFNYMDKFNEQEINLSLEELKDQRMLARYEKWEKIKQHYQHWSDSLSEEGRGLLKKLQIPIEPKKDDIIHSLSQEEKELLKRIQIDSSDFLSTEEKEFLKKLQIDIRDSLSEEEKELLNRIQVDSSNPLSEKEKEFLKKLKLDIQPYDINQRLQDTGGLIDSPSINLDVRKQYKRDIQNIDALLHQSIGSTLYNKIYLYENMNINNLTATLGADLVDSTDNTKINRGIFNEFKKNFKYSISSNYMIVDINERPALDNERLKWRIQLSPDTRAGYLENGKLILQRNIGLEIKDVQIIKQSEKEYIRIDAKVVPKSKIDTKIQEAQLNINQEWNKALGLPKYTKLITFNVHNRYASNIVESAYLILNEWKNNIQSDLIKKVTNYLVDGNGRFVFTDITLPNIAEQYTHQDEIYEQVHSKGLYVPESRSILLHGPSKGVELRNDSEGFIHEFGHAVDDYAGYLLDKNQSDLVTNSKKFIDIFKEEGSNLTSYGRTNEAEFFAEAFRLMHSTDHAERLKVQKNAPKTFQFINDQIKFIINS
# Bead autofluor = counter-screen for toxin protease inhibitors: compound fluorescence. compound autofluorescence counterscreen, microsphere flow cytometry; stronger effect = higher value. fluorescence intensity (test concentration not listed). 3.1% of 360,000 active. AID 624483; in the data active = fluorescence intensity above about 16000; inconclusive = no clear call, values can overlap the other calls
# Vc quorum ag = inducers of Vibrio cholerae quorum light production without autoinducers, primary screen, BH1578 luxS cqsA deficient, single point | 0.16% of 350,000 active | V. cholerae BH1578 lux reporter, luminescence, 6 h | activation, % at 18.7 µM | AID 588436, 2011; in the data active = activation mostly above about 9.7%, no sharp cut-off; inconclusive = no clear call, values can overlap the other calls; inactive = mostly below about 3.7%
# BoNT-F LC inh = BoNT/F light chain protease inhibitors, primary screen, biochemical, flow cytometry, MLPCN library. Botulinum neurotoxin type F light chain protease (Clostridium botulinum). Multiplex microsphere protease cleavage assay. inhibition, % at 10 µM. 0.22% of 360,000 active. AID 588497, 2011; in the data active = inhibition above about 35%, passing the limit was not always enough; inconclusive = no clear call, values can overlap the other calls; also: plate controls were buffer without enzyme for full effect and enzyme alone for no effect
# BoNTA LC inh 1 = BoNT/A light chain protease inhibitors, confirmation, biochemical, flow cytometry, cherry pick 1; shares compounds with BoNT-F LC inh; multiplex microsphere protease assay; inhibition, % at 10 µM; 3% of 720 active; AID 602139, 2011; in the data active = inhibition above about 32%
# BoNT-F LC CP1 = BoNT/F light chain protease inhibitors, confirmation, biochemical, flow cytometry, cherry pick 1; multiplex microsphere protease cleavage assay; shares compounds with BoNT-F LC inh; inhibition, % at 10 µM; 720 tested, under 10 active
# Anthrax LF CP1 = Bacillus anthracis LF protease inhibitors, confirmation, biochemical, multiplex microsphere, cherry pick 1 | 720 tested, under 10 active | multiplex microsphere protease cleavage assay | AID 602142, 2011 | inhibition, % at 10 µM | shares compounds with BoNT-F LC inh
# An asterisk follows results filed as active; i = inactive; ? = inconclusive; / = no result given; + = active, no number. Unless noted, no rule for the calls is given here.
SMILES,BoNT-A LC inh2,Anthrax LF prot,Bead autofluor,Vc quorum ag,BoNT-F LC inh,BoNTA LC inh 1,BoNT-F LC CP1,Anthrax LF CP1
CCOC(=O)C1CCN(C(=O)c2ccc3nc(-c4ccc(OC)cc4)c(-c4ccc(OC)cc4)nc3c2)CC1,30*,11,5131,i,20,12,-2,3
Cc1ccc(C)c2nc3sc(C(=O)N4CCCc5ccccc54)c(N)c3cc12,28,30*,14402,-2,22,14,7,5
Cc1sc2nc(C3CC3)nc(N3CCN(C(=O)c4ccc(Cl)cc4)CC3)c2c1C,1,2,5441,0,16,/,/,/
COCCN(C(=O)c1ccccc1)c1nnc(-c2cccnc2)s1,2,5,4193,i,36*,1,-2,1
COc1ccccc1CCCNC(=O)C1CCC(=O)N(Cc2ccccc2F)C1 (stereo not drawn),-2,0,4808,i,2,/,/,/
O=c1c2ccccc2[nH]c(=S)n1-c1cccc(C(F)(F)F)c1,0,-2,3418,0,-2,/,/,/
CC1(C)Cc2nc3sc4c(=O)n(CC(N)=O)cnc4c3cc2CO1,0,-2,2937,i,3,/,/,/
Oc1ccc(-c2nc3cnccn3c2Nc2ccc3c(c2)OCCO3)cc1,-1,1,5814,0,-8,/,/,/
CC(C)C(=O)Nc1ccc(NC(=S)NC(=O)c2cc3ccccc3o2)cc1,-1,1,4307,0,-8,/,/,/
CC(=O)N1CCN(C(=O)c2c(-c3ccccc3)noc2C)CC1,0,-3,2919,-1,-5,/,/,/
O=C1CSC(c2ccc([N+](=O)[O-])cc2)N1c1ccc(O)cc1 (stereo not drawn),-3,5,3391,-1,7,/,/,/
Cc1cc(C)c2cc(C(c3nnnn3C3CCCC3)N3CCOCC3)c(=O)[nH]c2c1 (stereo not drawn),1,-7,9576,0,8,1,-4,2
Cc1cc2cc(CNC(=O)COc3ccccc3)ccc2n1C,69*,-26,2787,0,-72,6,-15,2
COc1ccccc1CNC(=O)c1n[nH]c2ccccc12,0,-3,4656,i,1,/,/,/
Cc1cc(C)n(CC(O)Cn2c(C)c(C)c3ccccc32)n1 (stereo not drawn),4,7,4825,1,35*,0,-2,4
CC(CN1CCOCC1)C(=O)c1ccccc1 (stereo not drawn),0,-3,10526,-1,-2,0,2,-3
CCC(C)(C)n1nnnc1C(c1cc2ccc(OC)cc2[nH]c1=O)N1CCCCC1 (stereo not drawn),2,-6,10987,0,3,-2,0,-5
COc1ccccc1/C=C/CN1CCSCC1,-2,-3,3463,i,8,/,/,/
CCN(Cc1ccncc1)Cc1ccc(OC)cc1OC,2,-1,3596,0,5,/,/,/
Cc1ccc(S(=O)(=O)N(CC(=O)O)Cc2ccccc2)cc1,0,-4,11275,1,0,/,/,/
CCC(C)(C(=O)NC1CCCC1)N(Cc1ccco1)C(=O)c1ccccn1 (stereo not drawn),0,2,6142,0,-4,/,/,/
COc1ccc(-c2nnc(SCC(=O)Nc3ccc(C(=O)O)cc3)n2-c2ccc(Cl)cc2)cc1,0,28,3869,i,10,0,0,-2
C=CCn1cnc2c(oc3ccccc32)c1=O,3,35*,3046,6,7,-2,-3,-3
CCCc1cc(=O)oc2cc(OCC(=O)N(C)C)c(Cl)cc12,0,-2,2482,/,-6,/,/,/
Cc1ccsc1C(=O)Nc1ccc2c(c1)OCCO2,0,-1,2172,-1,-2,/,/,/
SMILES,BoNT-A LC inh2,Anthrax LF prot,Bead autofluor,Vc quorum ag,BoNT-F LC inh,BoNTA LC inh 1,BoNT-F LC CP1,Anthrax LF CP1
COc1ccc(CNC(=O)CN(C(=O)CCC(=O)Nc2ccccn2)c2cc(C)ccc2C)cc1,-2,32*,3145,-3,-7,1,-4,5
CCn1cc(C(=O)NCc2ccccc2Cl)cn1,4,2,2098,0,40*,1,3,1
COC(=O)c1ccc(CNS(=O)(=O)c2ccc3ccccc3c2)cc1,0,13,3934,-2,-6,/,/,/
CCOC(=O)c1c(NC(=O)Nc2ccc(Cl)cc2)sc(C)c1C,-30,41*,27117*,-1,i,-1,1,-6
N#Cc1nc(-c2ccccc2F)oc1NCCc1ccccc1,?,2,10751,i,42*,-3,-2,-4
COCC(=O)NCc1ccc2c(c1)cc(C)n2C,5,1,1948,-6,-5,3,-5,-1
CS(=O)(=O)c1[nH]nc(-c2cccc(Cl)c2)c1C#N,1,-6,4047,1,3,/,/,/
COc1ccc(Cn2c(=O)[nH]c3cc(OC)c(OC)cc3c2=O)cc1,4,-9,3925,-1,36*,0,1,-2
O=C(O)c1ccc(CNC(=O)C23CC4CC(CC(C4)C2)C3)cc1,10,9,3426,-6,98*,-2,0,-6
O=C(Nc1c[nH]c(=O)[nH]c1=O)c1cc([N+](=O)[O-])cc([N+](=O)[O-])c1,-5,7,4035,-1,135*,1,76*,1
COc1ccc(C(CNC(=O)c2ccc(C)c(S(=O)(=O)N3CCCCC3)c2)N(C)C)cc1OC (stereo not drawn),-1,4,4047,i,-3,/,/,/
Cc1c(Cc2ccccc2)sc(NC(=O)/C=C/c2cccc3ccccc23)c1C(N)=O,0,-6,9222,-2,-4,/,/,/
O=C(Cc1ncc(C(F)(F)F)cc1Cl)N1CCN(c2ccc(F)cc2)CC1,-1,-3,4285,0,-4,/,/,/
Cc1cc(C)c2c(c1)NC(c1cc3c(cc1Br)OCO3)C1CC=CC21 (stereo not drawn),4,-10,1899,i,+,-1,2,-2
CCOc1ccc(C(=O)CCC(=O)O)cc1,0,-1,10329,0,-2,/,/,/
COc1c(C)cccc1C(=O)NCc1ccc2c(c1)OCO2,-1,-12,3541,i,36*,0,-4,1
CC(C)c1ccc2nc3sc(C(=O)N4CCc5ccccc5C4)c(N)c3cc2c1,21,18,8548,-2,23,4,-1,4
Cc1cccc(N(CC(=O)N2CCCCCC2)S(C)(=O)=O)c1C,-2,-24,3213,i,36*,0,2,6
Cc1nn2c(c1-c1ccccc1)NC1=C(C(=O)CCC1)C2c1ccccc1 (stereo not drawn),28,3,12476,-3,36*,0,-4,2

# Bioassay records (PubChem)
